Test results published in PubChem BioAssay (NCATS).
Results filed as inconclusive are left out. Calls of active or inactive are those of the source. Calls come from the whole dose curve; as a rule, active = well fitted curve in the direction sought with a large enough effect; inconclusive = small, poorly fitted or top-dose-only effect, or another doubt; inactive = no such curve, though single readings can be large; an effect the other way counts as inactive or inconclusive.

What was measured:
[1] = target: Phospholipid hydroperoxide glutathione peroxidase GPX4 (Homo sapiens) (UniProt P36969); experiment: Primary qHTS Assay for Inhibitors of Recombinant Selenoprotein Glutathione Peroxidase 4 (GPX4) (AID 1845192); note: nearly all actives have a fitted effect of over 65% in size; for activity change, negative = inhibition: series mostly up to about 50 µM; % is set by controls: 0 for no effect and ±100 for the full control effect
Chain of Phospholipid hydroperoxide glutathione peroxidase GPX4 (Homo sapiens) (P36969 whole entry, looked up): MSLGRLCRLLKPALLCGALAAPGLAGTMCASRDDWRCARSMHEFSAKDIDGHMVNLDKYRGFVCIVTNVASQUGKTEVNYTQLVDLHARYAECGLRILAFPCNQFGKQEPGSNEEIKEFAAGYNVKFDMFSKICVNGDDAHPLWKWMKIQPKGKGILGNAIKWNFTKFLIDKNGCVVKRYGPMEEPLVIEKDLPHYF
Summary of the method: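 GR-coupled readout: 100 nM GR, 1 mM GSH, 0.5 mM NADPH; NADPH fluorescence (ex 340/em 450 nm) read at t=0 and after 15 min RT. GPX4 200 nM, preincubated 30 min with compound; substrate 0.5 mM CHP.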

[2] = target: Luciferin 4-monooxygenase (Photinus pyralis) (UniProt P08659); experiment: Primary firefly luciferase (FLuc) qHTS assay for identification of artifact compounds. (AID 1845220); note: nearly all actives have a fitted effect of over 60% in size;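 for activity change, negative = inhibition: series mostly up to about 54 µM; plate controls were DMSO vehicle for no effect and no enzyme for full effect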
Summary of the method: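 In this counter-screen for luciferase artifacts, test compounds met substrate (10 uM each luciferin and ATP) before 10 nM enzyme started the reaction. Light output was measured 5 min later.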

[3] = Primary fluorescence-based thiol-reactive (MSTI) qHTS assay for identification of artifact compounds. (AID 1845221); note: nearly all actives have a fitted effect of over 65% in size; note: potency is the fitted concentration of half-maximal effect;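 for activity change, negative = thiol reactive: series mostly up to about 54 µM; thiol-reactive compounds lower the probe fluorescence signal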
Summary of the method: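 In PBS pH 7.4 with 2% DMSO, each compound met 4 uM MSTI for one hour at ambient temperature, shielded from light, before fluorescence detection.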

[4] = system: Nanoluciferase (engineered Oplophorus gracilirostris luciferase); experiment: Primary Nanoluciferase (NLuc) qHTS assay for identification of artifact compounds. (AID 1845222);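 note: NLuc secreted into diluted conditioned medium of S16 cells; series mostly up to about 54 µM; 0% = DMSO and -100% = no enzyme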
Summary of the method: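 Using secreted nanoluciferase in S16 culture medium (0.22 um filtered, 1:55 dilution), compounds were preincubated 15 min at RT. Signal was generated with Nano-Glo reagent (1:100) over 5 min.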

[5] = Primary redox qHTS assay for identification of artifact compounds. (AID 1845223);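 note: 0% = DMSO and 100% = reference compound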
Summary of the method: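 Amplex Red (25 uM) and HRP (250 mU/mL) in HBSS, with compounds for 15 min, then 250 uM DTT for 30 min, room temperature, dark. Fluorescence 525/598 nm read; normalized to DMSO and 10 uM DA3003; Hill fit.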

COC(=O)C1=CO[C@@H](O[C@@H]2O[C@H](CO)[C@@H](O)[C@H](O)[C@H]2O)[C@H]2[C@@H]1CC(OC)O[C@@H]2C (stereo not given in full)
inactive: Potency [1] | Potency [2] | Potency [4] | Potency [5]
active: Potency [3] 10.3 µM

CNS(=O)(=O)c1ccccc1Nc1nc(Nc2ccc(N3CCN(C)CC3)cc2OC)ncc1Cl
inactive: Potency [1] | Potency [2] | Potency [4] | Potency [5]
active: Potency [3] 2.38 µM

C=C1C[C@@]23CCC4[C@@](C)(CCC[C@@]4(C)C(=O)OC)C2CC[C@@H]1C3 (stereo not given in full)
inactive: Potency [1] | Potency [2] | Potency [3] | Potency [4] | Potency [5]

O=C(Cc1ccc(-c2ccccc2)cc1)NC1CCC1
inactive: Potency [1] | Potency [2] | Potency [3] | Potency [4] | Potency [5]

CC(C)c1cc(C(=O)N2CC[C@@H](NC(=O)C3CC3)C2)n[nH]1
inactive: Potency [1] | Potency [2] | Potency [3] | Potency [4] | Potency [5]

O=C1CC2(CCCC2)[C@H](O)C(=O)N1CCCCN1CCN(c2ncccn2)CC1
inactive: Potency [1] | Potency [2] | Potency [3] | Potency [4] | Potency [5]

CCN(Cc1cccnc1)C(=O)CN(c1ccc(OC)nc1)S(=O)(=O)c1ccccc1C
inactive: Potency [1] | Potency [2] | Potency [3] | Potency [4] | Potency [5]

Cc1cc(OCc2nnc(SC3CCCC3)n2-c2cccnc2)ccc1-c1ccc(S(C)(=O)=O)cc1
inactive: Potency [1] | Potency [2] | Potency [3] | Potency [4] | Potency [5]

CC(C)CN(C[C@@H](O)[C@H](Cc1ccccc1)NC(=O)O[C@@H]1CO[C@H]2OCC[C@H]21)S(=O)(=O)c1ccc(N)cc1
inactive: Potency [1] | Potency [2] | Potency [3] | Potency [4] | Potency [5]

CC1(C)[C@@H](O)CC[C@]2(C)[C@H]3CC=C4[C@@H]5C[C@](C)(C(=O)O)CC[C@]5(C)CC[C@@]4(C)[C@]3(C)CC[C@@H]12
inactive: Potency [1] | Potency [2] | Potency [3] | Potency [4] | Potency [5]

O=C(O)/C=C/c1ccc(-c2ccc(O)c(C34CC5CC(CC(C5)C3)C4)c2)cc1
inactive: Potency [1] | Potency [2] | Potency [3] | Potency [4] | Potency [5]

C[C@H]1CC[C@@]2(OC1)O[C@H]1CC3C4CC[C@H]5C[C@@H](O)[C@H](O)C[C@]5(C)C4=CC(=O)[C@]3(C)[C@H]1[C@@H]2C (stereo not given in full)
inactive: Potency [1] | Potency [2] | Potency [3] | Potency [4] | Potency [5]

Cc1c(CN2CCN(C(=O)C(C)O)CC2)sc2c(N3CCOCC3)nc(-c3cnc(N)nc3)nc12 (stereo not given)
inactive: Potency [1] | Potency [2] | Potency [3] | Potency [4] | Potency [5]

COc1ncc(Nc2ncc([C@H](C)N3CCN(S(C)(=O)=O)CC3)cc2-c2nc(C)nc(N)n2)cc1F
inactive: Potency [1] | Potency [2] | Potency [3] | Potency [4] | Potency [5]

O=C(Nc1ccn[nH]1)c1c(F)cccc1F
inactive: Potency [1] | Potency [2] | Potency [3] | Potency [4] | Potency [5]

C[C@@H]1O[C@@H](OC[C@H]2O[C@@H](Oc3cc(O)cc4c3C(=O)C(O)(Cc3ccc(O)cc3)O4)[C@H](O)[C@@H](O)[C@@H]2O)[C@H](O)[C@H](O)[C@H]1O (stereo not given in full)
inactive: Potency [1] | Potency [2] | Potency [3] | Potency [4] | Potency [5]

CC1=CC(=O)CC(C)(C)[C@H]1/C=C/C(CO)O[C@@H]1O[C@H](CO)[C@@H](O)[C@H](O)[C@H]1O (stereo not given in full)
active: Potency [3] 11.7 µM
inactive: Potency [1] | Potency [2] | Potency [4] | Potency [5]

C[C@@H]1O[C@@H](O[C@@H]2[C@@H](O)[C@H](O[C@H]3CC[C@@]4(C)C(CC[C@]5(C)C4CC=C4[C@@H]6CC(C)(C)CC[C@]6(C(=O)O[C@@H]6O[C@H](CO)[C@@H](O)[C@H](O)[C@H]6O)CC[C@]45C)C3(C)C)O[C@H](C(=O)O)[C@H]2O)[C@H](O)[C@H](O)[C@H]1O (stereo not given in full)
inactive: Potency [1] | activity change, negative = inhibition [2] 0.705% [at 11.6 µM] | activity change, negative = thiol reactive [3] 312% [at 11.5 µM] | activity, negative = inhibition [4] 2.86% [at 11.6 µM] | redox activity (% of DA3003) [5] 12.9% [at 11.5 µM]

C=C(F)c1sc(CNCCCNc2cc(=O)c3ccccc3[nH]2)c(C)c1Br
inactive: Potency [1] | Potency [2] | Potency [3] | Potency [4] | Potency [5]

COc1cc(C(=O)NC2CCN(C)CC2)ccc1Nc1ncc2c(n1)N(C1CCCC1)CC(F)(F)C(=O)N2C
inactive: Potency [1] | Potency [2] | Potency [3] | Potency [4] | Potency [5]

COC(=O)N(C)c1c(N)nc(-c2nn(Cc3ccccc3F)c3ncccc23)nc1N
inactive: Potency [1] | Potency [2] | Potency [3] | Potency [4] | Potency [5]

CC(=O)c1c(O)cc(O[C@@H]2O[C@H](CO)[C@@H](O)[C@H](O)[C@H]2O)cc1O
inactive: Potency [1] | Potency [2] | Potency [4] | Potency [5]
active: Potency [3] 4.14 µM
